Experimental data as given in PubChem BioAssay AID492950 (Southern Research Specialized Biocontainment Screening …, 2010).
Potency and affinity values are given separately. Values without a mark were called inactive. How the calls were made is not given here.

Assay: mammalian cell cytotoxicity, dose response, cytotoxicity control (AID 492950)
Conditions: cytotoxicity counter-screen; series mostly up to 40 µM; viability: at the top concentration

SMILES | viability [%]
O=C(Cc1cc(=O)[nH][nH]1)N/N=C/C=C/c1ccccc1 | 98.9
Cc1ccc(C2C(C#N)=C(N)Oc3n[nH]c(-c4cccs4)c32)cc1 (centres undefined) | 85.6
C/C(=N\NC(=O)Cc1cc(=O)[nH][nH]1)c1cccc([N+](=O)[O-])c1 | 91.2
CC(=O)Nc1cc(OC(=O)c2ccco2)cc(OC(=O)c2ccco2)c1 | 96.9
O=C1NC2=C(CCc3ccccc32)C(c2ccccc2)N1 (centres undefined) | 94.9
Fc1ccc(Nc2nc(Oc3ccccc3F)nc(N3CCCC3)n2)cc1 | 72.5
COC(=O)C(C#N)C(c1cccnc1)c1c(C)[nH][nH]c1=O (centres undefined) | 82.6
CCCc1c(-c2ccc(O)cc2)nn(-c2ccc(O)cc2)c1-c1ccc(O)cc1 | 74.2
CCOc1cc(C2C(C#N)=C(N)Oc3n[nH]c(-c4ccccc4)c32)ccc1O (centres undefined) | 92.9
Cc1[nH]n(-c2ccccc2)c(=O)c1C(c1cccc([N+](=O)[O-])c1)c1c(C)[nH]n(-c2ccccc2)c1=O | 89.2
C/C(=N\NC(=O)c1ccncc1)c1cc2ccccc2oc1=O | 92.7
O=C(Cc1cc(=O)[nH][nH]1)N/N=C/c1cccc2ccccc12 | 96
COc1ccc(-c2[nH]nc3c2C(c2ccoc2)C(C#N)=C(N)O3)cc1 (centres undefined) | 94.6
O=C(Cc1cc(=O)[nH][nH]1)N/N=C/c1ccccc1Cl | 95.8
N#CC1=C(N)Oc2n[nH]c(-c3cccs3)c2C1c1cccs1 (centres undefined) | 82.8
O=C(Cc1cc(=O)[nH][nH]1)N/N=C/c1c(F)cccc1Cl | 102
Cc1ccc(SCc2[nH]nc3c2C2(CCSCC2)C(C#N)=C(N)O3)cc1 | 102
CCOc1ccc(-c2[nH]nc3c2C(c2ccc(O)cc2)C(C#N)=C(N)O3)cc1 (centres undefined) | 96.8
COc1cccc(-c2[nH]nc3c2C(c2ccsc2)C(C#N)=C(N)O3)c1 (centres undefined) | 89
Fc1ccc(Oc2nc(-c3ccccc3)nnc2C(F)(F)F)cc1 | 96
O=C(Cc1ccccc1)c1c[nH]c(C(=O)C(Cl)(Cl)Cl)c1 | 98.5
Cc1ccc(SCC2=NNC(=O)C2)cc1 | 92.7
CCCCCCOC(=O)c1ccc(OC(=O)c2cccnc2)cc1 | 95.7
CCCCc1ccc(NC(=O)CSCc2cc(=O)[nH][nH]2)cc1 | 99.3
Cc1ccccc1-c1nc(CN(C)C(C)c2ccon2)c(C)o1 (centres undefined) | 93.4
C/C(=N/NC(=O)Cc1cc(=O)[nH][nH]1)c1ccc([N+](=O)[O-])cc1 | 93
O=C(CSCc1cc(=O)[nH][nH]1)Nc1ccc(F)cc1 | 97.7
CCC(C)[C@@H](NC(=O)OC(C)(C)C)c1nnc(S(=O)(=O)Cc2cccc(C)c2)o1 (some centres undefined) | 85.8
O=C(Cc1cc(=O)[nH][nH]1)N/N=C/c1c(Cl)cccc1Cl | 91.8
